Hits are enriched below; roughly 13% of the tested compounds scored in any of these assays.
LASV entry inh = blocks Lassa virus binding to or entry into cells. Lassa virus pseudotype entry inhibition, cell reporter. Potency, µM (titrated, usually from 37.9 µM), for the others: at the top dose activity change, negative = inhibition, usual class: inhibitors. 300,000 tested, 1.2% active; calls by dose curve; tested in HEK293 cells; further: potency means the concentration at half of the fitted maximal effect; on the % scale 0 is the no-effect control and ±100 the full control effect; nearly all actives have a fitted effect of over 50% in size
Cycloheximide cs = affects cycloheximide protein synthesis inhibition readout, counter-screen; 300,000 tested, 12% active; cell reporter, cycloheximide protein synthesis inhibition counterscreen; max response, %; in the data active means max response mostly above about 13%, no sharp cut-off; inactive means mostly below about 14%; further: read at 38.3 µM for the half of the compounds with a filed dose; 0% is about no effect
Shiga inhibitor = inhibitors of Shiga toxin in Vero cells; AID 2315; 290,000 tested, 9.2% active; inhibition, % at 38.7 µM; Vero cells, Shiga toxin protein synthesis inhibition reporter; in the data active means inhibition mostly above about 28%, no sharp cut-off; inactive means mostly below about 43%; further: 0% is about no effect
HCV inhibitor = HCV inhibition; Huh7.5.1 HCVcc-Cre infection, luciferase reporter, 44 h; Potency, µM (titrated, usually from 41.8 µM), inactives show top-dose activity change, negative = inhibition, most hits filed as inhibitors; 340,000 tested, 3.4% active; active means well fitted inhibition curve with a large enough effect; inconclusive means small, poorly fitted or top-dose-only effect, or another doubt; inactive means no such curve, though single readings can be large or run the other way; further: potency means the concentration at half of the fitted maximal effect; on the % scale 0 is the no-effect control and ±100 the full control effect
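Cells seeded at 1,000/well and cultured 4 h, then compounds added followed by HCVcc-Cre virus (~0.5 moi). After 44 h further culture, luciferase substrate was added, plates held 15 min at room temperature, and luminescence read for 15 sec.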
FMDV inh = foot and mouth disease virus antiviral activity | FMDV antiviral cell-based qHTS | Potency, µM (titrated, usually from 57.9 µM), without a hit: at the highest dose activity change, negative = inhibition, actives largely listed as inhibitors | 410,000 tested, 1.2% active; calls by dose curve; tested in HEK293T cells; further: read-out not given here; potency means the concentration at half of the fitted maximal effect; on the % scale 0 is the no-effect control and ±100 the full control effect; nearly all actives have a fitted effect of over 45% in size
MARV entry inh = inhibitors of Marburg virus binding or cell entry. Marburg virus pseudotyped entry inhibition, cell reporter. Potency, µM (titrated, usually from 37.8 µM), for inactives: top-dose activity change, negative = inhibition, usual class: inhibitors. 300,000 tested, 1.8% active; calls by dose curve; tested in HEK293 cells; further: potency means the concentration at half of the fitted maximal effect; on the % scale 0 is the no-effect control and ±100 the full control effect
Starred values were filed as active, the others as inactive; ? = inconclusive; . = not tested or not shown; [ ] = remark or other dose.

SMILES	LASV entry inh	Cycloheximide cs	Shiga inhibitor	HCV inhibitor	FMDV inh	MARV entry inh
C=C1C(=O)[C@]23C[C@H]1CCC2[C@@]1(C)C(C[C@@H]3O)[C@](C)(C(=O)OC)CC[C@@H]1O (some centres undefined)	.	.	.	.	20µM*	.
Cc1cc(C)n2nc(CC(=O)NNC(=O)c3ccc(N(C)C)cc3)nc2n1	0%[46.1 µM]	9	-8	13%	-4%	?
COCCCNC(=O)c1ccc2nc3ccccc3c(=O)n2c1	-25%	13*	-1	14%	21%	-28%
C/C(=N/NS(=O)(=O)c1ccc(Cl)cc1)c1cccc(NC(=O)c2ccncc2)c1	-8%	6	-1	-24%	11%	0%
CNc1ccc(Br)cc(C(=O)/C=C/c2ccc(Cl)cc2Cl)c1=O	?	2	-4	?	10µM*	?
Cc1ccc2[nH]c(-c3cccc(N)c3)cc2c1	-1%	30*	97*	-15%	73%	?
Cc1cc2ncn(C3CC(O)C(CO)O3)c2cc1C (centres undefined)	10%[46.1 µM]	.	.	6%	3%	5%[46.1 µM]
O=C(NCCS(=O)(=O)N1CCC2(CC1)OCCO2)c1ccccc1	13%	.	.	4%[8.37 µM]	-1%	?
CC(C)[C@H]1C(=O)Nc2ccccc2N1C(=O)N[C@@H](Cc1ccccc1)C(=O)N[C@@H](Cc1ccccc1)C(=O)O	.	-4	-6	2%	-13%	.
COc1cc(CN2CCC(N3CCC(C(=O)N4CCCC4)CC3)CC2)cc2c1OCO2	-14%[46.1 µM]	-3	4	10µM*	-9%	?
CSc1ccc(CCNS(=O)(=O)c2cc(-c3cc(C)no3)ccc2C)cc1	?	.	.	.	26%	.
O=C(Nc1ccc(Oc2ncccn2)cc1)c1ccco1	8%	13	43	7%	14%	9%
Brc1ccccc1-c1nnc(COc2ncnc3ccccc23)o1	-15%	-1	-6	-3%	-9%	-5%[46.1 µM]
COc1cccc(OC)c1C(=O)N1CCN(Cc2ccncc2)CC1	?	0	-2	2%	-26%	-17%[46.1 µM]
O=C(NCc1ccncc1)Nc1ccccc1F	.	2	7	17%	13%	.
O=C1O/C(=C/c2ccccc2)N=C1c1ccccc1	0%	-1	11	0%	18%	-1%
COCCn1c(SCC(=O)N2CCOCC2)nc2c(c1=O)SCC2	0%	1	-9	19%	0%	-2%
CN(C)C(=O)CN1C(=O)NC2(CCCc3ccccc32)C1=O (centres undefined)	?	1	-20	23%	-2%	?
CC(C)C(=O)Nc1cccc(-c2nc3ccccc3o2)c1	5%	5	11	?	8%	9%
CCOC(=O)c1ccc2c(c1)[nH]c(=S)n2CC	.	29*	88*	5%	55%	.
Cc1ccc(-c2nc(N)sc2-c2ccc(C)cc2)cc1	-26%	-4	-18	-15%	?	?
O=C(Nc1ccccc1C(=O)NC1CCCCC1)c1ccco1	-4%	-3	-4	-26%	-8%	-6%
CCCC(=O)NC(c1ccc(N(C)C)cc1)c1ccc2cccnc2c1O (centres undefined)	?	6	9	3.2µM*	1%	?
Cc1ccc[n+](CC(=O)c2ccc(NC(=O)c3ccccc3)cc2)c1	16%	1	-15	35%	-13%	9%
CN(C(=O)c1cc2c(s1)-c1ccccc1S(=O)(=O)C2)c1ccccc1F	-8%	11	2	-10%	-21%	-5%[46.1 µM]
SMILES	LASV entry inh	Cycloheximide cs	Shiga inhibitor	HCV inhibitor	FMDV inh	MARV entry inh
CCOC(=O)c1cnn(-c2ccc(C)cc2)c1N	-3%	33*	75*	3%	43%	?
COC(=O)c1cn(CCOc2ccccc2F)c2ccccc12	3%	40*	71*	?	-5%	?
Cc1ncc(CO)c2cc(S(=O)(=O)c3ccc(F)cc3)c(=O)oc12	.	-2	10	-4%	-11%	.
Cc1ccc2cc(CN(Cc3ccco3)C(=O)c3cccs3)c(=O)[nH]c2c1	?	9	12	?	-12%	1.3µM*
O=C1NCCOC(=O)[C@@H](Cc2ccc(F)cc2)CC/C=C/C[C@H]1CC(=O)N(CCO)Cc1ccccc1	.	.	.	11µM*	?	.
CN(C)/C=C/C(=O)/C=C/c1ccc(Cl)cc1Cl	4%	34*	102*	-5%	51%	?
O=C(Nc1ccccc1)Nc1ccc(-n2ccc(C(F)(F)F)n2)cc1	.	39*	75*	?	72%	.
Cc1ccc(OCCCCN2CCCC(C)C2)c([N+](=O)[O-])c1 (centres undefined)	-11%	-2	32	?	5%	?
CC1CCC/C(=N/NC(=O)c2ccccc2-n2cccc2)C1 (centres undefined)	-17%	1	10	35%	-26%	-5%
O=C(CSc1ccc(Cl)cc1)Nc1ccc(C2SCCS2)cc1	-11%	1	-2	-3%	20%	-1%
CCOC(=O)/C=C(\C)N1N=C(c2ccccc2)CC1c1ccccc1 (centres undefined)	20%[46.1 µM]	42*	100*	8%	40%	?
O=C(CCCN1C(=O)/C(=C/c2ccccc2Cl)SC1=S)NNC(=O)c1ccccc1Cl	?	-7	-15	12%	?	6.3µM*
Cc1ccccc1C(=O)OCCN1CCOCC1	13%	23*	-2	29%	20%	?
CCCc1ccc2oc(C(=O)N(C)CCn3ccnc3C)c(C)c2c1	.	13*	20*	?	-2%	.
N#C/C(=C\c1c[nH]c2ccccc12)C(N)=O	.	9.0*	27	-31%	20%	.
COc1ccc2c(Cl)c(C(=O)NN)sc2c1	?	25	27	-7%	.	-25%
CCOC(=O)c1sc(NC(=O)Cc2ccccc2OC)nc1C	.	4	-4	?	29%	.
C=CCOc1cccc(CNc2ccc3[nH]c(=O)[nH]c3c2)c1	?	5	27	11µM*	?	?
COc1ccc(C2/C=C\CN(CC(C)C)C(Cc3ccccc3)C(=O)N2Cc2ccc(F)cc2)cc1 (centres undefined)	.	99*	126*	.	.	.
Cc1cc(C(F)(F)F)nc(SCC(=O)NC2CCCCC2)n1	.	-2	3	1%	5%	12%[46.1 µM]
O=S(=O)(Nc1nc2ccccc2nc1Nc1ccc(N2CCOCC2)cc1)c1cc(Cl)ccc1Cl	?	1	5	?	-21%	7.3µM*
CN=C1NN=C(c2cc(C)n(-c3c(C)n(C)n(-c4ccccc4)c3=O)c2C)CS1	-15%[46.1 µM]	-3	-6	9%	-10%	?
Cc1ccccc1CNC(=O)c1ccc(CSCc2ccccc2)cc1	?	1	3	-6%	-7%	0%
CCN(CC)CCOC(=O)C1(C2CCCCC2)CCCCC1	?	-2	-9	1%[8.37 µM]	0%	13µM*
Nn1c(Nc2ccccc2)nc2ccccc21	27%	36*	58*	8%	68%	9%
Brc1ccccc1CN1CCC(N2CCCCC2)CC1	?	2	5	4µM*	-9%	-23%
Cc1cc(C(=O)CN2C(=O)c3ccccc3C2=O)c(C)n1Cc1cccs1	-48%[14.3 µM]	26*	12	-18%	-7%	6.5µM*
CC(=O)c1cccc(NC(=O)Cn2c(=O)oc3cc(S(=O)(=O)NCc4ccccc4)ccc32)c1	1%[46.1 µM]	.	.	.	29%	.

Screens (PubChem BioAssay)
